Assay outcomes deposited in PubChem by National Center for Advancing Translational Sciences (NCATS).
Only a selection was taken, and hits are over-represented in it overall.
CHX counter – affects cycloheximide protein synthesis inhibition readout, counter-screen. cell reporter, cycloheximide protein synthesis inhibition counterscreen. max response, %. 12% of 300,000 active; in the data active = max response mostly above about 13%, no sharp cut-off; inactive = mostly below about 14%; note: read at 38.3 µM for the half of the compounds with a filed dose; 0% is about no effect
AMA1-RON2 inh – inhibitors of Plasmodium falciparum AMA1-RON2 interaction | AlphaScreen AMA1-biotinylated RON2 peptide binding | Potency, µM (series often up to 58.2 µM), for the others: at the top dose activity change, negative = inhibition, usual class: inhibitors | 0.2% of 360,000 active;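 note: potency is the fitted concentration of half-maximal effect; 0% = vehicle wells and -100% = peptide control; nearly all actives have a fitted effect of over 45% in size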
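AMA1 (3D7) with his tag at 25 nM final met compounds first, then biotinylated RON2 peptide at 25 nM; detection used donor plus acceptor beads, 10 µg/mL apiece, read by AlphaScreen after 30 min at room temperature.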
AmpC no deterg – blocks E. coli AmpC beta-lactamase in detergent-free assay; 0.52% of 330,000 active; Potency, µM (doses to about 57.1 µM), inactives show at the highest dose activity change, negative = inhibition, hits mostly inhibitors; AmpC nitrocefin hydrolysis, absorbance 480 nm, 0.0001% Triton;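 note: potency is the fitted concentration of half-maximal effect; plate controls were no compound for no effect and no enzyme for full effect; nearly all actives have a fitted effect of over 20% in size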
Target sequence (P00811 whole entry, looked up): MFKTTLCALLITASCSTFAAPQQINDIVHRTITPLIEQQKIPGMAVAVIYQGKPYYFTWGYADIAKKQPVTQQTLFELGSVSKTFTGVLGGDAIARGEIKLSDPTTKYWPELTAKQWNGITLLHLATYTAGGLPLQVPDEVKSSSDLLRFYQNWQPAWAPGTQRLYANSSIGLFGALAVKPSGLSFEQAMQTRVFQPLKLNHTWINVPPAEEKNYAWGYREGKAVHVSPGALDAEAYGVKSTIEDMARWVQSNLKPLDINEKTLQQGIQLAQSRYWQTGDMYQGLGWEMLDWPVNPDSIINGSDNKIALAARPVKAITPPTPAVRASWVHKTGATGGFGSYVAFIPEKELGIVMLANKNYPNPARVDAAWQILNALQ
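AmpC (5.3 nM in the dispensed reagent) in 20 mM phosphate pH 7.0 with 0.01% (detergent screen) or 0.0001% Triton X-100 was preincubated with compounds for 15 min at room temperature. Nitrocefin was then added from an 800 uM solution, and hydrolysis was followed at 480 nm.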
SARS PLpro yeast – blocks SARS-CoV papain-like protease in a yeast assay | S. cerevisiae expressing SARS-CoV PLpro, growth rescue | Potency, µM (highest dose often 32.9 µM), for the others: at the top dose activity, positive = growth rescue, hits mostly activators | 0.19% of 330,000 active; calls by dose curve; note: potency is the fitted concentration of half-maximal effect; 0% is about no effect; nearly all actives have a fitted effect of over 55% in size
AmpC detergent – inhibitors of E. coli AmpC beta-lactamase with detergent | P00811 | AmpC hydrolysis of nitrocefin, absorbance 480 nm, 0.01% Triton | Potency, µM (titrated, usually from 114 µM), for inactives: at the highest dose activity change, negative = inhibition, actives largely listed as inhibitors | 0.041% of 370,000 active;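 note: potency is the fitted concentration of half-maximal effect; 0% = no-compound wells and -100% = no-enzyme wells; nearly all actives have a fitted effect of over 25% in size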
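AmpC (5.3 nM in the dispensed reagent) in 20 mM phosphate pH 7.0 with 0.01% (detergent screen) or 0.0001% Triton X-100 was preincubated with compounds for 15 min at room temperature. Nitrocefin was then added from an 800 uM solution, and hydrolysis was followed at 480 nm.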
Shiga inhibitor – blocks Shiga toxin action in Vero cells | inhibition, % at 38.7 µM | 9.2% of 290,000 active | Vero cells, Shiga toxin protein synthesis inhibition reporter; in the data active = inhibition mostly above about 28%, no sharp cut-off; inactive = mostly below about 43%; note: 0% is about no effect
* hit, by the source's call; ? = inconclusive; · = no result given; [ ] = dose if it differs, or a comment. Unless noted, calls come from the whole dose curve; as a rule, active = well fitted curve in the direction sought with a large enough effect; inconclusive = small, poorly fitted or top-dose-only effect, or another doubt; inactive = no such curve, though single readings can be large; an effect the other way counts as inactive or inconclusive.

SMILES	CHX counter	AMA1-RON2 inh	AmpC no deterg	SARS PLpro yeast	AmpC detergent	Shiga inhibitor
Cc1ccc(-c2cc(-c3ccccc3O)nc(N/N=C/c3cccnc3)n2)cc1	11.8	21.6%	-19.5%	0.5%	-1.5%	12.1
CC(=O)Nc1cncc(-c2ccccc2N(C)C)n1	·	-2.6%	·	·	·	·
COc1cccc(CNC(=O)CCS(=O)(=O)c2ccc3c(c2)NC(=O)CO3)c1	-6.1	-0.5%	-24.5%	5.1%	-2.0%	-7.9
Cc1cccc(C)c1NC(=O)CSc1ncnc2nc[nH]c12	-2.6	-0.9%	-8.6%	1.0%	3.7%	-10.2
COc1ccc2cc(C(=O)C3CCCN(C(=O)C4=NN(C)C(=O)CC4)C3)ccc2c1 (stereo not given)	20.5*	-5.9%	145.7%	1.5%	-3.6%	2.5
CCc1ccc2oc(-c3cc(N=Cc4cccc(OC)c4O)ccc3O)nc2c1	28.8*	50.3%	-30.5%	-3.1%	-9.1%	103.6*
CCSc1nn2c(=O)c3ccccc3nc2s1	47.6*	9.4%	-10.4%	-0.6%	5.9%	85.4*
O=C(Nc1cccnc1Cl)c1noc2c1CCc1ccccc1-2	34.0*	0.2%	-4.5%	-0.1%	3.5%	92.4*
Cc1cc(C)cc(NC(=O)C2CCN(C(=O)[C@@H]3Cc4ccccc4CN3)CC2)c1	-3.2	-12.0%	30.4%	7.1%	-9.6%	17.3
Clc1ccc(-c2csc(N/N=C/c3cccnc3)n2)c(Cl)c1	-1.8	30.3%	-19.4%	-23.6%	-12.4%	-2.9
CC(C)C[C@@H](CSc1ccccc1)N1CCN(CC(C)C)CCC1=O	35.3*	-0.6%	100.8%	-3.1%	-6.4%	46.7*
CN(C(=O)CSc1nc2ccc(NC(=O)c3ccccc3F)cc2s1)c1ccccc1	·	·	·	·	15.7%	·
O=C(CSc1nncs1)Nc1ccc(Cl)cn1	-2.4	-4.0%	-15.8%	?	-4.5%	-9.3
COC(=O)c1cnc(N2CCN(c3ccccc3F)CC2)c2ccccc12	·	·	·	·	24.2%	·
CC(=O)N1CCN(Cc2nc(-c3cccc(Cl)c3)no2)CC1	18.1*	15.0%	0.5%	1.0%	-2.5%	43.4*
COc1ccccc1N1CCN(Cc2ccc(F)cc2)CC1	-1.0	-7.6%	-39.5%	0.2%	-6.5%	15.0
CCOC(=O)c1ccc(NS(=O)(=O)c2ccc3c(c2)OCCO3)cc1	·	·	·	·	20.7%	·
O=C(Nc1ccc(Oc2cccnc2)cc1)c1ccccc1F	25.7*	8.0%	-29.0%	-5.8%	-4.9%	63.5
CC1CN(c2nc3ccccc3nc2C(C#N)C(=O)OC2CCCCC2)CC(C)O1 (stereo not given)	0.9	0.0%	5.3%	2.0%	-11.8%	1.3
CC(C)(C)NS(=O)(=O)c1ccc2nc(NC(=O)c3ccc(N4C(=O)CCC4=O)cc3)sc2c1	1.0	-0.5%	-6.0%	2.3%	-14.1%	2.0
COc1ccc(C(=O)C[n+]2cccc3cc(OC)ccc32)cc1	2.8	-5.2%	-0.4%	-1.6%	-8.7%	-8.2
O=C1CCC(C(=O)N2CCCO2)CN1Cc1cccc(C(F)(F)F)c1 (stereo not given)	29.0*	-21.4%	12.8%	-5.3%	-2.6%	44.1*
CC(NC(=O)CN(C)S(=O)(=O)c1cccc2nsnc12)c1ccccc1 (stereo not given)	-2.6	2.4%	-7.7%	0.4%	2.6%	-10.6
CN1c2ccc([N+](=O)[O-])cc2CC2(C(=O)NC(=O)N(c3ccccc3)C2=O)C1c1ccccc1 (stereo not given)	-4.9	11.4%	-16.4%	3.1%	-14.0%	-4.9
CCc1ccc(C(=O)CSc2ncn[nH]2)cc1	29.7*	-5.6%	-22.2%	-4.9%	-11.9%	75.6*
SMILES	CHX counter	AMA1-RON2 inh	AmpC no deterg	SARS PLpro yeast	AmpC detergent	Shiga inhibitor
CCSc1nnc(NC(=O)C(C)(C)C)s1	29.1*	11.5%	-14.0%	-4.4%	4.1%	69.5*
C/C(=N\Nc1ccccc1)c1cc2ccccc2oc1=O	18.6	-19.9%	-2.0%	-2.9%	-0.5%	24.9
CC(CN1CCOCC1)OC(=O)Cc1ccccc1 (stereo not given)	-3.4	2.7%	-14.9%	-0.5%	3.6%	20.9
COc1ccc(C(=O)Nc2ccccc2C(=O)NC(Cc2ccc(O)cc2)C(=O)NNC(=O)c2ccccc2)cc1 (stereo not given)	19.9*	23.1%	?	-9.8%	-7.4%	-1.5
Cc1cc(NC(=O)c2ccc(NC(=O)C3CC3)cc2)no1	29.8*	4.7%	-8.6%	-0.6%	-1.6%	61.4*
COCCN(Cc1ccccc1)C(=O)c1cccc(S(=O)(=O)N2CCN(c3ccc(F)cc3)CC2)c1	·	-6.7%	115.4%	·	-9.1%	·
Brc1ccc(OCCCN2CCOCC2)cc1	13.7*	-1.2%	14.4%	5.5%	2.9%	29.9
Cc1ccc(S(=O)(=O)N(C)C)cc1NC(=O)CN1C(=O)NC(Cc2c[nH]c3ccccc23)C1=O (stereo not given)	-2.0	-9.6%	-13.7%	0.3%	-4.5%	-3.4
O=C1Nc2c(c(=O)[nH]c(=O)n2-c2ccccc2F)C(C(F)(F)F)(C(F)(F)F)N1	-1.2	7.0%	-11.4%	-1.2%	?	-4.6
O=C(COc1ccccc1)OCc1csc(Nc2ccccc2)n1	2.0	-5.2%	-42.1%	-34.1%	?	6.0
Cc1cc(N/N=C/c2ccccc2)nc(N2CCOCC2)n1	19.0*	-1.7%	29.4%	0.4%	2.5%	54.8
O=C(Cc1ccccc1[N+](=O)[O-])NCc1ccc2c(c1)OCO2	58.3*	-10.6%	-5.1%	1.5%	-14.1%	69.0*
CCc1ccc(/C(C)=N/NC(=O)c2c[nH]c3ccccc23)s1	17.9*	9.4%	-59.2%	-6.4%	-5.6%	19.2
N#Cc1cc([N+](=O)[O-])ccc1NC(=O)COC(=O)C1CC2CCCC(C1)C2=O (stereo not given)	·	-9.0%	-13.4%	-5.0%	-21.0%	·
CC(C)Oc1cccc(C(=O)C2CCCN(C(=O)c3ccoc3)C2)c1 (stereo not given)	16.2*	-7.8%	-2.3%	0.1%	-3.3%	26.2*
O=C(Nc1ccc(Cl)c(Cl)c1)N(Cc1cccnc1)Cc1ccco1	-4.2	-0.4%	-3.9%	-27.5%	8.0%	-23.0
COc1ccccc1CNC(=O)CN1c2cccc3cccc(c23)S1(=O)=O	·	-1.9%	-37.1%	-0.8%	-4.9%	·
Cc1noc(C)c1C(=O)Nc1sc(C)c(-c2ccccc2)c1C#N	5.7	6.8%	-15.3%	0.2%	4.6%	13.3
COc1cccc(-c2nc(-c3ccncc3)no2)c1	35.2*	8.5%	12.1%	-0.5%	2.8%	121.2*
Cc1cccc(NC(=O)c2oc3ccccc3c2NC(=O)Cc2coc3c(C)c(C)ccc23)c1	·	·	·	·	8.1%	·
CCCCN(C)C/C(O)=C(\C#N)c1nc(-c2ccccc2)cs1	12.2	68.5%	-2.5%	-7.8%	4.3%	33.1*
CCCSc1nnc(NC(=O)c2sc3nc(-c4cccs4)ccc3c2N)s1	28.1*	101.5%	-5.4%	-10.1%	-8.4%	17.3
COc1cccc(C(=O)O/N=C(\N)c2ccccn2)c1	-9.2	60.6%	-7.8%	-14.8%	-1.3%	-14.6
Cn1c(C(=O)N2CCCC(C(=O)NCCCc3ccccc3)C2)cc2sccc21 (stereo not given)	10.2	-13.7%	257.1%	7.3%	-7.0%	35.8
